In PubChem BioAssay AID504466 (National Center for Advancing Translational Sciences (NCATS), 2011):
Out of some 330,000 compounds screened, about 4,200 (1.3%) were called active. A call without a number means that no potency is given here. Not shown: some 6% with an inconclusive outcome. The call rests on the fitted dose curve; in most records, active means well fitted activation curve with a large enough effect; inconclusive means small, poorly fitted or top-dose-only effect; inactive means no such curve, though single readings can be large or run the other way. The sample as a whole holds a higher share of actives than the screen did.

Experiment: qHTS screen for small molecules that induce genotoxicity in human embryonic kidney (HEK293T) cells expressing luciferase-tagged ELG1; further: nearly all actives have a fitted effect of over 60% in size
Settings: HEK293T ELG1-luciferase reporter, luminescence, 16 h; series mostly up to 46 µM
Outline: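 Step 1: seed 2,000 HEK293T ELG1-luciferase cells per well. Step 2: add compound or DMSO, incubate 16 hr at 37 °C. Step 3: ONE-Glo, 30 min at room temperature, read luminescence.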
Potency means the concentration at half of the fitted maximal effect.

SMILES	Potency
O=C(O)Cc1ccc(NC(=O)Nc2cccc3ccccc23)cc1	inactive
CCCCNc1c(-c2ccc(OC)c(Sc3ccc(OC)cc3)c2)nc2ccc(Cl)cn12	inactive
CC[C@]12c3[nH]c4cc(CCC(=O)N(C)C)ccc4c3CCN1C(=O)[C@@H](CC(=O)NCC13CC4CC(CC(C4)C1)C3)C[C@@H]2C(=O)N1CCN(C(=O)C2CC2)CC1	inactive
Cc1oc(-c2ccccc2F)nc1CS(=O)CC(=O)NCCN1CCCCC1C (centres undefined)	inactive
CCn1c(SCC(=O)Nc2ccc3c(c2)OCCO3)nnc1-c1ccncc1	inactive
COc1ccccc1NC(=O)C1=C(C)NC(=O)NC1c1ccc(C)s1 (centres undefined)	inactive
Cc1ccccc1CC1(CO)CCCN(C(=O)c2cc(-c3ccccc3)no2)C1 (centres undefined)	inactive
CSCCC1NC(=O)N(CC(=O)Nc2cccc(S(=O)(=O)N3CCCCCC3)c2)C1=O (centres undefined)	inactive
O=S(=O)(NCC1CN(S(=O)(=O)c2ccc3c(c2)OCCO3)C1)c1c(F)cccc1F	inactive
CC(=O)c1sc(N)nc1C	inactive
O=C(N=C1SC2CS(=O)(=O)CC2N1c1ccccc1)c1ccccc1 (centres undefined)	inactive
O=C(COc1ccc(F)cc1Br)NCC1COc2ccccc2O1 (centres undefined)	inactive
C[C@]12c3[nH]c4ccc(Cl)cc4c3CCN1C(=O)[C@@H](CC(=O)NCCCn1ccnc1)C[C@@H]2C(=O)N1CCOCC1	inactive
CNC(=O)c1ccc2nc(NC(C)=O)sc2c1	18.4 µM (active)
COc1cc(OC)cc(-c2c(C#Cc3ccsc3)c3cc(-c4ccc(OC)cc4F)ccc3n2C)c1	inactive
COC(=O)c1cc(OC)c(OC)cc1NC(=O)CSc1ccc(C)cc1	inactive
Cc1ccc(C(=O)Nc2nnc(-c3cccs3)s2)cc1C	8.2 µM (active)
O=C(N[C@@H]1C/C=C\C[C@@H](CC(=O)N(CCO)Cc2ccccc2)C(=O)N[C@H](Cc2ccccc2)COC1=O)OCC1c2ccccc2-c2ccccc21	inactive
CC1O[C@H](OC2C(COC3OC(CO)C(O)[C@H](O)C3O)OC(OC3CC[C@]4(C)C(CC[C@@]5(C)[C@@H]4C=C[C@]46OC[C@@]7(CCC(C)(C)C[C@H]74)C(O)C[C@@]56C)C3(C)C)C(O)C2O)C(O)C(O)C1O (some centres undefined)	inactive
CC(C)(C)OC(=O)N/N=C/c1ccc(C(=O)O)cc1	inactive
O=C(COC(=O)c1ccccc1C(=O)c1ccccc1)c1ccco1	inactive
Cc1ccc(C)c(NC(=O)CN(C)C(=O)COc2ccc3ccccc3c2)c1	inactive
O=C(Nc1ccc(NC(=O)c2cccs2)cc1)c1ccc2ccccc2c1	inactive
Cc1ccc(C(=O)Oc2coc(CSc3nnc(NC(=O)c4cccs4)s3)cc2=O)cc1C	inactive
Cc1ccc(-c2cn(S(=O)(=O)c3cccc([N+](=O)[O-])c3)nc2N)cc1	inactive

SMILES	Potency
CC(C)(C)OC(=O)C1=C(CO)CS[C@@H]2[C@H](NC(=O)Cc3ccccc3)C(=O)N12	inactive
O=C(N[C@H]1C/C=C\C(c2cccc(F)c2)N(Cc2ccccc2)C(=O)C1)OCC1c2ccccc2-c2ccccc21 (some centres undefined)	inactive
Cc1nn(C(=O)c2ccoc2C)c(N)c1-c1ccccc1	13 µM (active)
COc1cc(SC)ccc1C(=O)Nc1nc(C)cs1	0.058 µM (active)
C[C@H]1CN([C@@H](C)CO)C(=O)Cc2cc(NC(=O)Cc3ccccc3)ccc2O[C@H]1CN(C)S(=O)(=O)c1cccs1	inactive
COc1ccc(C(=O)NC(=S)Nc2ccc(Cl)cn2)cc1OC	inactive
O=C(Nc1ccccc1)c1ccc(NC(=O)c2cccs2)cc1	inactive
Cn1nnnc1SCC(=O)Nc1sccc1C(N)=O	inactive
C[C@H]1COC(=O)[C@H](CC(=O)OC(C)(C)C)C/C=C\C[C@@H](CC(=O)N[C@H](CO)Cc2ccccc2)C(=O)N1	inactive
Nc1ncnc2c1ncn2[C@@H]1O[C@H](CNS(=O)(=O)c2ccc(-c3ccno3)s2)[C@@H](O)[C@H]1O	inactive
O=C(COC(=O)Cn1cnc2ccccc21)Nc1cccc2c1C(=O)c1ccccc1C2=O	inactive
O=C(c1cc(-c2ccc(O)cc2)on1)N1CCOCC1	4.61 µM (active)
O=C(CSc1ncn[nH]1)Nc1ccc(Br)cc1Br	inactive
COc1cc(SC)ccc1C(=O)N(Cc1ccccc1)c1ccccc1	inactive
Cc1ccc2cc3cc(C(=O)N4CCCCCC4)oc3nc2c1	0.731 µM (active)
CCCn1nnc2sc3c(c2c1=O)CCC(C)C3 (centres undefined)	11.6 µM (active)
CCOC(=O)C1=C(C)N(C[C@@H]2CC[C@@H](Cc3ccc(-c4ccccc4)cc3)O2)C(=O)NC1c1ccc([N+](=O)[O-])cc1 (some centres undefined)	inactive
Cc1ccc(C(=O)OCC(=O)NCc2cc(C)c(O)c(C)c2)cc1S(=O)(=O)N1CCCCC1	inactive
CCOc1ncccc1C(=O)Nc1ccc2c(c1)OCCO2	inactive
COc1ccc(-c2sc3ccc(OC)cc3c2C#Cc2ccccn2)cc1	inactive
COc1ccc(-n2ncc3c(N4CCCc5ccccc54)ncnc32)cc1	1.16 µM (active)
COc1ccc(CCOC2OC(CO)C(OC(=O)/C=C/c3ccc(O)c(OC)c3)C(O[C@H]3O[C@@H](C)[C@H](O)[C@@H](O)[C@H]3O)C2O)cc1O (some centres undefined)	inactive
COc1c(Cl)cc(C(=O)Nc2ccc(Cl)cn2)cc1Cl	inactive
Cc1ccc(S(=O)(=O)N2CCN(C(=O)CN3C(=O)NC(C)(c4ccc(Cl)cc4)C3=O)CC2)c(C)c1 (centres undefined)	inactive
Cc1cc(C)nc(Nc2n[nH]c(-c3ccccc3N)n2)n1	2.31 µM (active)

SMILES	Potency
CC(C)n1cnc2c(NCc3ccccc3)cc(N[C@@H](CO)Cc3ccccc3)cc21	inactive
O=C(N[C@H]1C/C=C\C(c2ccc(F)cc2)N(Cc2ccccc2)C(=O)C1)OCC1c2ccccc2-c2ccccc21 (some centres undefined)	inactive
Cc1ccc(SCC(=O)c2cc(C)c(OC(=S)N(C)C)c(C)c2)cc1	7.31 µM (active)
Cc1ccc(S(=O)(=O)NC[C@H]2O[C@@H](n3cnc4c(N)ncnc43)[C@H](O)[C@@H]2O)s1	inactive
CC(C)NC(=O)Nc1cccc2c1O[C@@H](CN(C)S(=O)(=O)c1ccc(F)cc1)[C@@H](C)CN([C@H](C)CO)C2=O	inactive
O=C(CSc1nnc(-c2ccncc2)o1)Nc1cccc(Cl)c1	inactive
Cc1ccc(-c2csc(-c3c[nH]c4ccccc34)n2)cc1	23.1 µM (active)
O=C(CSCc1cccs1)N1CCCC1	16.4 µM (active)
COc1ccc(-c2noc(CN(C)S(=O)(=O)c3ccc(C)cc3)n2)cc1	inactive
CN(Cc1cccnc1)C(=O)c1cc(COc2ccc3ncccc3c2)on1	inactive
CC(C)C(=O)Nc1cccc(C(=O)Nc2ccc3c(c2)OCO3)c1	6.51 µM (active)
CC(C)CNS(=O)(=O)c1ccc(C(=O)Nc2ccc3c(c2)OCO3)cc1	inactive
O=C(Cn1cc(C(F)(F)F)ccc1=O)Nc1ccc2c(c1)OCCO2	inactive
COc1ccc(C(=O)CC(=O)c2ccc(C)cc2)c(O)c1	inactive
CN1C(=O)c2cccc3c(N)ccc(c23)C1=O	inactive
Cc1ccc(C(=O)OCC(=O)N2CCCCCC2)cc1S(=O)(=O)N1CCOCC1	inactive
CC(C)(C)NC(=O)NC(=O)COC(=O)Cc1ccc(Cl)cc1Cl	inactive
O=C(CN1C(=O)NC2(CCCCCCC2)C1=O)NCc1ccc(F)cc1	inactive
COc1ccc(S(=O)(=O)N2CCN(CC(=O)N3CCOCC3)CC2)cc1OC	inactive
CCCN(CC1CC1)C(=O)COC(=O)c1ccc(C)cc1O	inactive
C[C@H](CO)N1C[C@H](C)[C@@H](CN(C)S(=O)(=O)c2ccc(F)cc2)Oc2c(NC(=O)Nc3ccccc3)cccc2C1=O	inactive
CCS(=O)(=O)n1nc(-c2ccccc2)nc1SCc1ccccc1	10.3 µM (active)
C=C(C)CSc1nnc(-c2ccc(C)cc2)n1N	10 µM (active)
CCn1c(SCC(=O)Nc2ccc3c(c2)OCCO3)nnc1C(C)C	inactive
Cc1ccc(C(=O)Nc2ccc(NC(=O)c3cccs3)cc2)c(C)c1	inactive

SMILES	Potency
CC(C)C(=O)Nc1ccc2oc(=O)ccc2c1	inactive
O=C(/C=C/NCc1ccc(F)cc1)c1ccccc1	inactive
COC(=O)C1=C(C)N(Cc2ccccc2)C(=NCCCOC(C)C)N[C@H]1c1ccccc1	inactive
Cn1c(N)c(C(=O)COC(=O)c2ccc3ccccc3c2)c(=O)n(C)c1=O	inactive
COc1ccc(-c2noc(-c3ccc(C)cc3)n2)cc1	3.66 µM (active)
N#CC(=C1SC=CS1)c1nc(-c2ccccc2)cs1	5.8 µM (active)
C=CCN(C(=O)Nc1ccc2c(c1)nc(C)n2C)c1ccccc1	inactive
O=C(COC(=O)CNC(=O)c1ccccc1F)NCC(F)(F)F	inactive
NCCN1CCN2C(=O)CN(C(=O)c3ccccc3)CC12 (centres undefined)	inactive
CCN1C(=O)c2cccc3c(S(=O)(=O)Nc4ccccc4O)ccc1c23	23.1 µM (active)
COc1cc(/C=C/C(=O)OCC(=O)NC2CC2)cc(OC)c1OC	inactive
CCCCCCCCC(=O)NCCOc1ccccc1	inactive
CSc1ccc(C#N)cc1NC(=O)c1cccc(Cl)c1	inactive
Cc1ccc(N2CCN(/N=C/c3cccs3)CC2)cc1	inactive
Cc1c(C(=O)Nc2ccccn2)oc2ccc(Br)cc12	9.2 µM (active)
CC(OC(=O)/C=C/c1ccccc1)C(=O)Nc1ccc(C(N)=O)cc1 (centres undefined)	inactive
CN(Cc1cnccn1)C(=O)c1cc(COc2cccc(C(F)(F)F)c2)on1	inactive
COc1ccc(-c2c(C#Cc3ccsc3)c3cc(-c4ccc(CN5CCOCC5)cc4)ccc3n2C)cc1	inactive
CN(C(=O)COC(=O)Cc1ccccc1[N+](=O)[O-])C1CCS(=O)(=O)C1 (centres undefined)	inactive
O=C(Nc1cc(C(F)(F)F)ccc1Cl)C(=O)N1CCCCC1	inactive
Cc1ccc(Cl)cc1NC(=O)c1ccccn1	inactive
O=C1NC(Cc2ccc(O)cc2)c2nc3ccc(Cl)cc3c(=O)n2-c2ccccc21 (centres undefined)	inactive
COc1cccc(-n2c(=S)[nH]c3c(oc4ccccc43)c2=O)c1	inactive
O=C(CCN1C(=O)c2ccncc2C1=O)Nc1ccc2c(c1)OCCO2	inactive
